The supplement of paper PMC8975748
Structures can show the parent of a compound that is named as a salt.

system: Saccharomyces cerevisiae BY4741 SeMeCo community; experiment: z-score of subpopulation abundance vs DMSO median, subpopulation auxotrophic for HLU; higher = larger share of this subpopulation than in DMSO controls; settings: 10 µM; 24 h; SM minimal medium; subpopulation (auxotrophy): HLU
Description: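 Fluorescent four-plasmid SeMeCo (self-establishing metabolically cooperating S. cerevisiae BY4741 community; plasmids pH-mRuby2, pL-mWasabi, pU-eCFP, pM-TagRFP657) was grown 24 h in minimal SM medium with each Selleck FDA-approved drug at 10 µM in 384-well plates. Cells were fixed and imaged by high-content confocal microscopy. For each auxotrophic subpopulation (and the prototroph), a z-score gives the deviation from the DMSO vehicle-control population median.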

Structure (SMILES) | z-score of subpopulation abundance
CN1CCN2c3ncccc3Cc3ccccc3C2C1 (stereo not given) [Mirtazapine] | -0.45
CCOC(=O)c1ccc(N)cc1 [Benzocaine hydrochloride] | -0.85
Nc1nc(N)nc(-c2cc(Cl)ccc2Cl)n1 [Irsogladine] | 0.75
CCCCOc1ccc(CC(=O)NO)cc1 [Bufexamac] | -0.71
C#C[C@]1(OC(C)=O)CC[C@H]2[C@@H]3CCC4=C[C@@H](OC(C)=O)CC[C@@H]4[C@H]3CC[C@@]21C [Ethynodiol diacetate] | 0.1
CN(C)c1ccc(O)c2c1C[C@H]1C[C@H]3[C@H](N(C)C)C(=O)C(C(N)=O)=C(O)[C@@]3(O)C(=O)C1=C2O [Minocycline HCl] | 0.06
CC1(C)S[C@@H]2[C@H](NC(=O)[C@H](N)c3ccc(O)cc3)C(=O)N2[C@H]1C(=O)O [Amoxicillin trihydrate] | 0.3
NCc1ccccc1CC(=O)N[C@@H]1C(=O)N2C(C(=O)O)=C(CSc3nnnn3CC(=O)O)CS[C@H]12 [Ceforanide] | 0.38
CC(=O)[O-].[K+] [Potassium acetate] | -0.71
CCC[S+]([O-])c1ccc2[nH]c(NC(=O)OC)nc2c1 (stereo not given) [Albendazole Oxide] | -0.31
CC1(C)S[C@@H]2[C@H](NC(=O)Cc3ccccc3)C(=O)N2[C@H]1C(=O)O [Penicillin G Sodium] | -0.18
C#CCC(Cc1cnc2nc(N)nc(N)c2n1)c1ccc(C(=O)N[C@@H](CCC(=O)O)C(=O)O)cc1 (stereo not given in full) [Pralatrexate] | 0.5
COCCOC(=O)C1=C(C)NC(C)=C(C(=O)OC(C)C)C1c1cccc([N+](=O)[O-])c1 (stereo not given) [Nimodipine] | -0.01
COC1C(O)CC(=O)OC(C)CC=CC=CC(OC2CCC(N(C)C)C(C)O2)C(C)CC(CC=O)C1OC1OC(C)C(OC2CC(C)(O)C(O)C(C)O2)C(N(C)C)C1O (stereo not given) [Spiramycin] | -0.77
CN[C@H](CC(C)C)C(=O)N[C@H]1C(=O)N[C@@H](CC(N)=O)C(=O)N[C@H]2C(=O)N[C@H]3C(=O)N[C@H](C(=O)N[C@H](C(=O)O)c4cc(O)cc(O)c4-c4cc3ccc4O)[C@H](O)c3ccc(c(Cl)c3)Oc3cc2cc(c3O[C@@H]2O[C@H](CO)[C@@H](O)[C@H](O)[C@H]2O[C@H]2C[C@](C)(N)[C@H](O)[C@H](C)O2)Oc2ccc(cc2Cl)[C@H]1O [Vancomycin] | -0.21
CO/N=C(\C(=O)N[C@@H]1C(=O)N2C(C(=O)O)=C(CSc3nnnn3C)CS[C@H]12)c1csc(N)n1 [Cefmenoxime hydrochloride] | -0.51
CCOc1ccc2ccccc2c1C(=O)N[C@@H]1C(=O)N2[C@@H]1SC(C)(C)[C@@H]2C(=O)O [Nafcillin Sodium] | -0.19
CN1CCN(CC(=O)N2c3ccccc3C(=O)Nc3cccnc32)CC1 [Pirenzepine dihydrochloride] | -0.21
O=C1c2cccc3c2[C@H](CCC3)CN1[C@@H]1CN2CCC1CC2 [Palonosetron] | -0.63
CN(C)c1cc(NC(=O)CNC(C)(C)C)c(O)c2c1CC1CC3C(N(C)C)C(=O)C(C(N)=O)=C(O)C3(O)C(=O)C1=C2O (stereo not given) [Tigecycline] | -0.27

Structure (SMILES) | z-score of subpopulation abundance
COc1ccc([C@@H]2Sc3ccccc3N(CCN(C)C)C(=O)[C@@H]2OC(C)=O)cc1 [Diltiazem HCl] | 0.03
CS(=O)(=O)Nc1ccc([N+](=O)[O-])cc1Oc1ccccc1 [Nimesulide] | 0.61
Clc1ccc(CCC(Cn2ccnc2)Sc2c(Cl)cccc2Cl)cc1 (stereo not given) [Butoconazole nitrate] | 12.5
CCOC(=O)C1=C(COCCN)NC(C)=C(C(=O)OC)C1c1ccccc1Cl (stereo not given) [Amlodipine] | -3.87
C[C@](N)(Cc1ccc(O)c(O)c1)C(=O)O [Methyldopa] | -0.36
CC(C)(C)CC(C)(C)c1ccc(OCCOCC[N+](C)(C)Cc2ccccc2)cc1 [Benzethonium Chloride] | -0.61
CC[C@@H](CO)NCCN[C@@H](CC)CO [Ethambutol 2HCl] | 0.56
CC1(C)[C@H](C(=O)O)N2C(=O)C[C@H]2S1(=O)=O [Sulbactam] | -0.86
O=C1OCCN1/N=C/c1ccc([N+](=O)[O-])o1 [Furazolidone] | -2.4
Cc1ccc(-c2ncc(Cl)cc2-c2ccc(S(C)(=O)=O)cc2)cn1 [Etoricoxib] | 0.34
CC[N+](CC)(CC)CC [Tetraethylammonium bromide] | 0.38
C#C[C@]1(O)CC[C@H]2[C@@H]3CCC4=CC(=O)CC[C@@H]4[C@H]3C(=C)C[C@@]21CC [Etonogestrel] | 0.5
CC[C@H](C)C(=O)O[C@H]1C[C@@H](C)C=C2C=C[C@H](C)[C@H](CC[C@@H]3C[C@@H](O)CC(=O)O3)[C@H]21 [Lovastatin] | 0.37
CCN[C@@H]1C[C@H](N)[C@@H](O[C@H]2OC(CN)=CC[C@H]2N)[C@H](O)[C@H]1O[C@H]1OC[C@](C)(O)[C@H](NC)[C@H]1O [Netilmicin Sulfate] | 0.09
C/C(=C\C(=O)OCCCCCCCCC(=O)O)C[C@@H]1OC[C@H](C[C@@H]2O[C@H]2[C@@H](C)[C@H](C)O)[C@@H](O)[C@H]1O [Mupirocin calcium] | 0.12
CN1C[C@@H]2C[C@H]1CN2c1cc2c(cc1F)c(=O)c(C(=O)O)cn2C1CC1 [Danofloxacin Mesylate] | 0.21
Cn1c(=O)c2c(ncn2CC(O)CO)n(C)c1=O (stereo not given) [Dyphylline] | -0.29
C[C@@H](O)[C@H]1C(=O)N2C(C(=O)O)=C(S[C@@H]3CN[C@H](C(=O)Nc4cccc(C(=O)O)c4)C3)[C@H](C)[C@H]12 [Ertapenem sodium] | -1.03
Clc1ccccc1C(c1ccccc1)(c1ccccc1)n1ccnc1 [Clotrimazole] | 3.78
O=C1CC2(CCCC2)CC(=O)N1CCCCN1CCN(c2ncccn2)CC1 [Buspirone HCl] | -0.25
